PvdQ inh – blocks Pseudomonas aeruginosa PvdQ acylase activity. inhibition, % at 10 µM. 0.063% of 340,000 active. purified PvdQ acylase, fluorescence plate reader. AID 488965; in the data active means inhibition above about 30%, passing the limit was not always enough; inconclusive means no clear call, values can overlap the other calls
PHOSPHO1 block – inhibitors of human PHOSPHO1 phosphatase. recombinant PHOSPHO1, absorbance phosphatase assay. inhibition, % at 13.3 µM. Q8TCT1. 1.1% of 290,000 active; in the data active means inhibition above about 60%
SUMO Mot1 rescue – inhibitors of SUMOylation pathway: yeast Mot1-301 growth rescue | S. cerevisiae Mot1-301 growth rescue, ATP luminescence, 38.5C; percent above DMSO median, 100 means doubled | growth rescue, % at 18.8 µM | 1% of 320,000 active | AID 2716;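 active means every valid replicate shows activation above 250% relative to neutral control wells; inactive means the rest, any valid replicate at or below 250%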
p-CIP stab down – p/CIP protein destabilization; 0.01% of 290,000 active; Q05BA5; decrease of EGFP signal, % at 10 µM; F442A p/CIP-EGFP cells, EGFP fluorescence, 16 h;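 active means EGFP signal decrease of at least 30% at 10 µM or well 3 SD below plate mean, unless failing retest; inactive means the rest, including hits failing retest or dose response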
JMJD2C inh – blocks human GASC-1 demethylase activity; Q9H3R0; 0.069% of 330,000 active; GST-JMJD2C(1-420) H3K9me3 demethylation, DELFIA europium; inhibition, % at 2.35 µM;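 active means more than half of a compound's replicate wells show inhibition beyond 50%, single wells judged on their own value; inconclusive means some, but no more than half, of replicates pass 50% inhibition; inactive means no replicate passes 50% inhibition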;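 further: signal counts dimethyl H3K9 product captured on neutravidin plate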
HDAC3 inhib – human HDAC3 inhibition. recombinant HDAC3, fluorogenic peptide/trypsin coupled, fluorescence. inhibition, % at 8.3 µM. 0.15% of 320,000 active. O15379; in the data active means inhibition above about 26%, passing the limit was not always enough; inconclusive means no clear call, values can overlap the other calls
Mot1 SUMO dose – SUMO pathway inhibitors in yeast Mot1-301 growth; shares compounds with SUMO Mot1 rescue; S. cerevisiae Mot1-301 galactose growth, ATP luminescence, 24 h; -100 = growth of slx-deleted rescue strain; growth activity, percent, % at 42 µM; 2,300 tested, under 10 active;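 active means Signal drops as the depositor expects, and the fitted half-maximal dose is no more than ten times the top valid tested dose; inconclusive means Poor fit, or a flat curve whose signal drops by 30% to 70%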;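 further: more negative values mean stronger growth rescue toward the control strain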
Hits are given with their value; n = inactive; u = inconclusive; x = no result given; + = active, no number; ! = not confirmed by another sample. An excerpt weighted towards active compounds, which were near 2.2% of everything screened.

SMILES | PvdQ inh | PHOSPHO1 block | SUMO Mot1 rescue | p-CIP stab down | JMJD2C inh | HDAC3 inhib | Mot1 SUMO dose
COCC(=O)n1nc(-c2ccc(Cl)cc2)nc1NCc1ccc(F)cc1 | n | n | 539.0 | n | n | n | n
CC(C)(C)n1nnnc1C(c1ccc(Cl)cc1)N(Cc1cccnc1)Cc1ccco1 (stereo not drawn) | n | n | 437 | n | n | n | n
COC(=O)C1=C(C)N(CCc2cc(OC)c(OC)c(OC)c2)C(=O)N[C@H]1c1ccccc1 | n | x | n | x | n | n | x
O=C(CCN1C(=O)C2CCCCC2C1=O)N1CCN(S(=O)(=O)c2ccccc2)CC1 (stereo not drawn) | n | x | n | x | n | n | x
O=C(O)CN(c1ccccn1)S(=O)(=O)c1ccc(Cl)cc1 | n | n | 589 | n | n | n | n
O=C(CCC(=O)Nc1ccc(F)cc1)N/N=C/c1cccs1 | n | n | 545 | n | n | n | n
C=CCSC1=N/C(=C\c2sccc2C)C(=O)S1 | n | n | n | n | n | n | x
CCOC(=O)C1(Cc2cccc(Cl)c2)CCCN(C(=O)CCSC)C1 (stereo not drawn) | n | n | n | n | n | n | x
c1ccc2c(c1)OCC(c1nnc3sc(-c4cnccn4)nn13)O2 (stereo not drawn) | n | n | n | n | n | n | x
O=C1CC(c2cccc(Br)c2)C2=C(COC2=O)N1 (stereo not drawn) | n | n | 386 | n | n | n | n
COc1ccc(CCN2CC(C(=O)NCCN3CCOC3=O)CCC2=O)cc1 (stereo not drawn) | n | n | n | n | n | n | x
COc1ccc(/C=C/C(=O)NCC(=O)N/N=C/c2cccs2)cc1 | n | n | n | n | n | n | x
CCOC(=O)c1cnc2c(OC)cccc2c1N1CCN(c2ccccn2)CC1 | n | n | n | n | n | n | x
COc1ccc(S(=O)(=O)Nc2ccc(NC(C)=O)cc2)cc1OC | n | n | + | n | n | n | n
O=C1C2CCCN2C(=S)N1C1CCCCC1 (stereo not drawn) | n | x | 622 | n | n | n | n
CCCc1nnc(NC(=O)c2cn(CC)c3cc(N4CCN(C)CC4)c(F)cc3c2=O)s1 | x | n | 644 | n | n | n | n
O=C(O)c1cc(Cl)c(Cl)cc1C(=O)NCc1ccco1 | n | n | n | n | n | n | x
COc1cc(C(=O)Nc2ccc3c(c2)OCCO3)ccc1-n1cnnn1 | n | n | + | n | n | n | n
O=C(O)c1ccc(CNCc2cccc(Cl)c2)cc1 | n | n | n | n | n | n | x
COc1cccc(C2/C(=C(/O)c3ccccc3)C(=O)C(=O)N2Cc2ccco2)c1 (stereo not drawn) | n | n | 497 | n | n | n | n
O=c1c2ccccc2nc(/C=C/c2cc(Br)ccc2O)n1CCCO | n | n | n | n | n | n | x
COc1ccc(C(=O)COC(=O)c2cnc(C)cn2)cc1OC | n | x | x | x | x | x | x
COc1ccc(C2=CC(=O)C[C@H](c3ccc4c(c3)OCO4)C2)cc1 | n | x | n | x | n | n | x
CCOc1ccc(N(CC(=O)NC2CCC(C)CC2)S(=O)(=O)c2c(C)noc2C)cc1 (stereo not drawn) | n | n | 461 | n | u | n | n
CC(OC(=O)c1cccc(-n2cnnn2)c1)C(=O)N(C)c1ccccc1 (stereo not drawn) | n | n | n | n | n | n | x
SMILES | PvdQ inh | PHOSPHO1 block | SUMO Mot1 rescue | p-CIP stab down | JMJD2C inh | HDAC3 inhib | Mot1 SUMO dose
C=CC[C@@H](CC(=O)N[C@H](CO)Cc1ccccc1)C(=O)N[C@H](COC(=O)[C@H](CC=C)CC(=O)OC(C)(C)C)Cc1c[nH]c2ccccc12 | n | x | x | x | x | x | x
O=C(c1ccco1)N1CCN(CC(=O)N2c3ccccc3CCc3ccccc32)CC1 | n | n | 368 | n | n | n | n
COc1ccccc1Nc1n[nH]c(=S)s1 | n | n | n | n | n | x | x
Cc1ccc(S(=O)(=O)N(C)c2ccc(OC(=O)CN3C(=O)NC4(CCCC4)C3=O)cc2)cc1C | n | x | + | x | n | n | n
CCCN(CCC)C(=O)CSc1ncccc1C(=O)O | n | n | 398.9 | n | n | n | n
COc1cc(C(=O)NCCc2ncccc2C)ccc1OC1CCN(C(C)=O)CC1 | n | n | n | n | n | n | x
CCOC(=O)C1(Cc2cccc(F)c2)CCN(CC(O)CO)CC1 (stereo not drawn) | n | n | n | n | n | n | x
O=C(Cc1cc(=O)[nH]c(=O)[nH]1)NCc1ccccc1 | n | n | n | n | n | n | x
CCOC(=O)C1(Cc2cccc(Cl)c2)CCCN(C(=O)CCOC)C1 (stereo not drawn) | n | n | 389.4 | n | n | n | n
COc1ccc(NC(=O)CN(c2ccc(C(C)C)cc2)S(=O)(=O)c2c(C)noc2C)cc1OC | n | n | 367 | n | n | n | n
CC1(C)CC(=O)C2=C(C1)Oc1ncn(CCO)c(=N)c1C2c1ccccc1 (stereo not drawn) | n | n | 543 | n | n | n | n
CCCN=Cc1ccc(O)cc1 | n | n | n | n | n | n | x
COC(=O)C(C)Sc1nc2c(c(=O)[nH]c(=O)n2C)n1CCC(C)C (stereo not drawn) | n | n | n | n | n | n | x
CN(C)c1nc(-c2cn(CCC#N)c3ccccc23)cs1 | n | n | n | n | n | n | x
O=C1CCC(C(=O)N2CCN(c3ccccc3)CC2)CN1CC1CCCCC1 (stereo not drawn) | n | n | 532 | n | n | n | n
N#C/C(=C\c1cn(-c2ccccc2)nc1-c1cccnc1)c1nnc2n1CCCCC2 | n | n | 396.9 | n | n | n | n
Cc1cccc(NC(=O)CCS(=O)(=O)c2ccc(Br)cc2)c1 | n | n | n | n | n | n | x
O=C1CCC(/C=C/c2ccccc2)=NN1Cc1ccc(Cl)c(Cl)c1 | n | n | 659.1 | n | n | n | n
Cc1nc2sc(C(=O)Nc3ccccc3)c(N)c2c(C)c1[N+](=O)[O-] | n | n | n | n | n | n | x
CN(CCOc1ccc(-c2ccn(S(=O)(=O)c3cccc4ccccc34)n2)cc1)c1ccccn1 | n | n | 643 | n | n | n | n
COc1ccc(C)cc1NC(=O)C12CCC(C)(C(=O)O1)C2(C)C (stereo not drawn) | n | n | 461 | n | n | n | n
CC(N=C(NC#N)Nc1ccncc1)C(C)(C)C (stereo not drawn) | n | n | 798.1! | n | n | n | n
CC(C)c1ccc(NC(=O)COc2nnc(-c3cccs3)c(-c3cccs3)n2)cc1 | n | n | 810 | n | n | n | n
Cc1ccc(NC(=O)Cn2sc3nc(C)cc(C)c3c2=O)c(Cl)c1 | n | n | 559 | n | n | n | n

Screening data deposited in PubChem BioAssay by several laboratories.
